Reference: PubChem BioAssay (NCATS)
Inconclusive results are not listed. The source made the active and inactive calls. The call rests on the fitted dose curve; in most records, active means well fitted inhibition curve with a large enough effect; inconclusive means small, poorly fitted or top-dose-only effect; inactive means flat fitted curve, though single readings scatter.

Columns and labels:
Experiment in all cases: qHTS profiling for inhibitors of Plasmodium falciparum proliferation (AID 504749); further: nearly all actives have a fitted effect of over 60% in size
Conditions in all cases: P. falciparum in erythrocytes, SYBR Green DNA, 72 h; series mostly up to 28.7 µM
[1] = system: 3D7
Outline: (§1)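 In a 72 h erythrocytic culture (37 C, humidified, 5% CO2) at 2.5% hematocrit and 0.3% starting parasitemia, compounds were tested; SYBR Green I in detergent lysis buffer stained parasite DNA overnight.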

[2] = system: C2A
Outline: as §1

[3] = system: CP211
Outline: as §1

[4] = system: CP215
Outline: as §1

[5] = system: CP217
Outline: as §1

[6] = system: CP238
Outline: as §1

[7] = system: CP250
Outline: as §1

[8] = system: CP252
Outline: as §1

[9] = system: CP256
Outline: as §1

[10] = system: CP262
Outline: as §1

[11] = system: CP266
Outline: as §1

[12] = system: CP268
Outline: as §1

[13] = system: CP269
Outline: as §1

[14] = system: CP286
Outline: as §1

[15] = system: CP305
Outline: as §1

[16] = system: CP325
Outline: as §1

[17] = system: CP329
Outline: as §1

[18] = system: CP335
Outline: as §1

[19] = system: DIV30
Outline: as §1

[20] = system: PAD
Outline: as §1

Measured: Potency
Potency means the concentration at half of the fitted maximal effect.

CCCCC(=O)N(Cc1ccc(-c2ccccc2-c2nn[nH]n2)cc1)C(C(=O)O)C(C)C (stereo not given)
inactive: [1] | [2] | [3] | [4] | [5] | [6] | [7] | [8] | [9] | [10] | [11] | [12] | [13] | [14] | [15] | [16] | [17] | [19] | [20]
active: [18] 6.01 µM
